The source of these data is PubChem BioAssay (NCATS).

Records with an inconclusive call do not appear. Values without a mark were called inactive. The source made the active and inactive calls. The call rests on the fitted dose curve; in most records, active means well fitted curve in the direction sought with a large enough effect; inconclusive means small, poorly fitted or top-dose-only effect, or another doubt; inactive means no such curve, though single readings can be large; an effect the other way counts as inactive or inconclusive.

For assay [1], the system named is MKL-1. The assay is described as follows: qHTS assay to identify novel small-molecules to repurpose for Merkel cell carcinoma treatment (AID 1296009). Further: nearly all actives have a fitted effect of over 60% in size. Further: potency means the concentration at half of the fitted maximal effect. The following applies: MCC and control cell lines, CellTiter-Glo viability, 72 h; series mostly up to 46 µM. The method in brief: (§1)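 Cells exposed to NPC (8-point) and MIPE (11-point) compound dilutions for 72 hr at 37 degree celsius; viability read by CellTiter-Glo luminescence, normalized to no-cell and DMSO in-plate controls.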
Background: Quantitative high-throughput screening tests each substance at several concentrations.

In assay [2] the test system is MKL-2. Described as above. The following applies: MCC and control cell lines, CellTiter-Glo viability, 72 h; series mostly up to 46 µM. In outline:
as §1

The test system of assay [3] is NIH3T3. Described as above. The settings on record: MCC and control cell lines, CellTiter-Glo viability, 72 h; at 44.8 µM (top of the series) unless noted. The method in brief: as §1
(ATP-based viability assays read luminescence as a measure of living cells.)

The subject of assay [4] is UISO. The description is as above. The following applies: MCC and control cell lines, CellTiter-Glo viability, 72 h; series mostly up to 46 µM. In outline:
as §1

Assay [5] has as its system WaGa. The description is as above. The following applies: MCC and control cell lines, CellTiter-Glo viability, 72 h; series mostly up to 46 µM. The method in brief: as §1
Assay [6] is described as follows: Drug repurposing screens with cells derived from glioblastoma tumor samples (AID 1345199). Further: nearly all actives have a fitted effect of over 40% in size. The settings on record: GBM patient neurospheres viability, ATP luminescence, 48 h. The method in brief: (§2)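 Four patient lines of CD133+ GBM neurospheres were screened at several concentrations; hits were retested in those lines plus three slower-growing GBM lines, using 48-hour treatment and ATP-based viability.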

For assay [7], the system named is astro. Described as above. The following applies: viability, ATP luminescence, 48 h; series mostly up to 45.9 µM. The method in brief:
as §2

Assay [8] deals with C33A. The assay is described as follows: Primary qHTS to identify gynecologic anti-cancer compounds using libraries of approved drugs and bioactive compounds (AID 1345084). Further: nearly all actives have a fitted effect of over 55% in size. The settings on record: Gynecologic cancer cell panel viability, ATPlite luminescence, 48 h; series mostly up to 57.5 µM. In outline:
(§3)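 Cell viability after 48 h drug treatment, ATPlite luminescence readout; five doses.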

Assay [9] relates to CAOV3. The assay is described as above. The settings on record: Gynecologic cancer cell panel viability, ATPlite luminescence, 48 h; series mostly up to 57.5 µM. In outline:
as §3

Assay [10] concerns CASKI. The assay is described as above. The following applies: Gynecologic cancer cell panel viability, ATPlite luminescence, 48 h; series mostly up to 57.5 µM. The method in brief:
as §3

Assay [11] deals with Es-2. The assay is described as above. The settings on record: Gynecologic cancer cell panel viability, ATPlite luminescence, 48 h; series mostly up to 57.5 µM. In outline: as §3
In assay [12] the test system is HeLa. Described as above. The following applies: Gynecologic cancer cell panel viability, ATPlite luminescence, 48 h; series mostly up to 57.5 µM. The method in brief: as §3
Assay [13] deals with Hek293T. The assay is described as above. The settings on record: Gynecologic cancer cell panel viability, ATPlite luminescence, 48 h, control line for the selectivity index; series mostly up to 57.5 µM. In outline:
as §3

The test system of assay [14] is JEG-3. The description is as above. The settings on record: Gynecologic cancer cell panel viability, ATPlite luminescence, 48 h; series mostly up to 57.5 µM. The method in brief:
as §3

The test system of assay [15] is OV90. The assay is described as above. The following applies: Gynecologic cancer cell panel viability, ATPlite luminescence, 48 h; series mostly up to 57.5 µM. The method in brief:
as §3

In assay [16] the test system is PA-1. Described as above. The settings on record: Gynecologic cancer cell panel viability, ATPlite luminescence, 48 h; series mostly up to 57.5 µM. In outline: as §3
Assay [17] deals with SKOV3. Described as above. The settings on record: Gynecologic cancer cell panel viability, ATPlite luminescence, 48 h; series mostly up to 57.5 µM. In outline:
as §3

Assay [18] relates to Tov-21-G. The description is as above. The following applies: Gynecologic cancer cell panel viability, ATPlite luminescence, 48 h; series mostly up to 57.5 µM. In outline: as §3
The subject of assay [19] is Tov112D. The assay is described as above. The following applies: Gynecologic cancer cell panel viability, ATPlite luminescence, 48 h; series mostly up to 57.5 µM. The method in brief: as §3
The mark [20] stands for this setting: at 45.9 µM (top of the series), tumour line B.
[21] abbreviates: at 45.9 µM (top of the series), tumour line D.
Where [22] appears, read: at 46 µM (top of the series), tumour line A.
[23] abbreviates: at 46.1 µM (top of the series), tumour line C.
On the % scale 0 is the no-effect control and ±100 the full control effect.

On to `C[Se]CCC(N)C(=O)O` (stereo not drawn), for which the Potency result in [1], in assay [2], in assay [4], in [5] and in [7] was “inactive” each time. For the same molecule, in assay [3], the outcome was “inactive [at 92 µM]”. Besides, the activity, negative = cell killing in assay [6] (setting [20]) was -7.06%; in assay [6] (setting [21]), 3.7%; in assay [6] (setting [22]) it was -13.2%; in assay [6] (setting [23]), 5.25%.

Turning to `O=C1c2c(O)cc(O)cc2OC(c2ccc(O)c(O)c2)C1O` (stereo not drawn), the Potency result in [1], in assay [2], in assay [4] and in assay [5] was “inactive” in each case.

As to `C[C@H](Cn1cnc2c(N)ncnc21)OCP(=O)(O)O`, the Potency result in assay [1], in assay [2], in assay [4], in assay [5] and in assay [7] was “inactive” throughout. In addition, the call in assay [3] was inactive. The activity, negative = cell killing in assay [6] (setting [20]) was -17.6%; in assay [6] (setting [21]) it was -7.53%; in [6] (setting [22]) it was -24.5%; in assay [6] (setting [23]), -20.5%.

Turning to `Clc1ccc(C(Cn2ccnc2)OCc2ccsc2Cl)c(Cl)c1` (stereo not drawn), the Potency result in assay [1], in assay [2], in assay [5], in assay [8], in assay [9] and in [10] was “inactive” each time. Further, the Potency result in assay [11], in assay [12], in [13], in [14], in assay [15] and in assay [16] was “inactive” in each case. Further, the Potency result in assay [17], in assay [18] and in assay [19] was “inactive” throughout. For the same molecule, the Potency in assay [4] was 21.1 µM (active).

Take `O=C(OC1C[C@H]2CC[C@@H](C1)[N+]21CCCC1)C(O)(c1ccccc1)c1ccccc1` (stereo partly drawn): the Potency entry in [1], in assay [2], in [4], in assay [5], in [8] and in [9] was “inactive” throughout. Besides, the Potency result in assay [10], in assay [11], in assay [12], in [13], in assay [14] and in assay [15] was “inactive” each time. In addition, the Potency entry in assay [16], in assay [17], in assay [18], in [19] and in [7] was “inactive” throughout. The values for the activity, negative = cell killing in assay [6] (setting [20]), in assay [6] (setting [21]) and in [6] (setting [23]) were -3.76%, -11.8% and -2.11%, respectively.

As for `CCOC(=O)C1=C[C@@H](OC(CC)CC)[C@H](NC(C)=O)[C@@H](N)C1`, the Potency result in assay [1], in [2], in assay [4], in assay [5] and in assay [7] was “inactive” in each case. Further, in [3], the outcome was inactive. Further, the activity, negative = cell killing in assay [6] (setting [20]) was -10.4%; in assay [6] (setting [21]), -1.97%; in assay [6] (setting [23]), 5.2%.

Take `O=c1c(O)c(-c2cc(O)c(O)c(O)c2)oc2cc(O)cc(O)c12`: the Potency result in assay [1], in [2], in assay [4] and in assay [5] was “inactive” each time.

Turning to `NS(=O)(=O)c1cc(C(=O)O)c(NCc2ccco2)cc1Cl`, the Potency entry in [1], in assay [2], in assay [4], in [5], in assay [8] and in [9] was “inactive” in each case. Moreover, the Potency result in assay [10], in [11], in assay [12], in [13], in assay [14] and in assay [15] was “inactive” each time. Besides, the Potency entry in assay [16], in [17], in assay [18], in assay [19] and in [7] was “inactive” each time. Further, the activity, negative = cell killing in [6] (setting [20]) is -8.22%; in [6] (setting [21]), -18.4%; in [6] (setting [23]) it was 5.25%.
